Assay outcomes as filed in PubChem BioAssay.
CHRM1 antagonist: antagonists of human M1 muscarinic receptor; P11229; CHO-K1 hM1, Fluo-8 calcium fluorescence, ACh EC80 antagonist; inhibition, % at 3 µM; hit rate 1.3% among 360,000; AID 588852;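 active = percent inhibition above its own plate's cutoff, namely the mean of that plate's compound wells plus 3 SD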;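 note: peak over basal fluorescence ratio during 140 s after agonist addition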
Target sequence (P11229 whole entry, looked up): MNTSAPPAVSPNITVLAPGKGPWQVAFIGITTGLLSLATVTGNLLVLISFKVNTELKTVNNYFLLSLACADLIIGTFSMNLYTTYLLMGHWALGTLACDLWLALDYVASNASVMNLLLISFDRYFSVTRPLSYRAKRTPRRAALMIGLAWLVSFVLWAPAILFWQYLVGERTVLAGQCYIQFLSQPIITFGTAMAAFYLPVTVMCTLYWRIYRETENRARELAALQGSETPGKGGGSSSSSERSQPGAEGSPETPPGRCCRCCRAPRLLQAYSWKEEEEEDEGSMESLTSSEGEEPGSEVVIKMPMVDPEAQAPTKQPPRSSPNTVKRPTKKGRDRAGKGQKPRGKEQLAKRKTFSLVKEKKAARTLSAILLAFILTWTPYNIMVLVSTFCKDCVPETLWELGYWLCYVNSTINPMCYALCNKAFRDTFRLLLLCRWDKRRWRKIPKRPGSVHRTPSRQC
CHRM1 agonist: human M1 muscarinic receptor agonism; CHO-K1 hM1, Fluo-8 calcium fluorescence, agonist mode; 0% DMSO, 100% acetylcholine EC100; activation, % at 3 µM; P11229; hit rate 0.33% among 360,000;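 active = activation above the run's mean compound activation plus 3 SD, cut at about 16% in these data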;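 note: peak over basal fluorescence ratio within a 140 s kinetic read after compound addition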
CHO-K1 Ca ag: M1 agonist counterscreen hit in parental CHO-K1 cells; Fluo-8 calcium fluorescence; scaled to maximal ATP response, vehicle zero; activation, % at 3 µM; hit rate 0.48% among 360,000; AID 602248; in the data active = activation above about 15%;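 note: untransfected CHO-K1 host cells lacking M1 receptor as counterscreen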
CHO-K1 Ca PAM: counter-screen for M1 PAMs: effect in parental CHO-K1 cells. ATP EC20, Fluo-8 calcium fluorescence; 0% at ATP EC20, 100% at ATP max. activation, % at 3 µM. hit rate 0.02% among 360,000;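 active = activation above the run cutoff, the mean activation of all test compounds plus 3 SD, cut at about 40% in these data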;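 note: peak over basal fluorescence ratio in a 140 s read after ATP addition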
CHO-K1 Ca antag: nonselective inhibitor or artifact in parental CHO-K1 cells. ATP-induced calcium, Fluo-8 fluorescence. hit rate 0.6% among 360,000. inhibition, % at 3 µM. AID 602250;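 active = inhibition above a per-plate cutoff, the plate's mean sample inhibition plus 3 SD, cut at about 24% in these data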
CHRM1 PAM: potentiates human M1 receptor response to acetylcholine. P11229. CHO-K1 hM1, Fluo-8 calcium fluorescence, ACh EC20; 0% = ACh EC20, 100% = maximal ACh. activation, % at 3 µM. hit rate 0.088% among 360,000. AID 588819; in the data active = activation above about 19%, passing the limit was not always enough
Hits are given with their value; . = inactive. This is a sample that favours compounds with a hit; in the whole collection about 2.4% have one here.

SMILES | CHRM1 antagonist | CHRM1 agonist | CHO-K1 Ca ag | CHO-K1 Ca PAM | CHO-K1 Ca antag | CHRM1 PAM
Nc1[nH]n2c(=O)cc(-c3ccccc3)nc2c1N=Nc1ccccc1 | . | . | . | . | . | .
CC1(C)CC2CC(C)(CN2/C=C2/CCCCC2=O)C1 (configuration not stated) | . | . | . | . | . | .
COc1ccc(-c2cc(C(F)F)n3ncc(C(=O)N4CCSCC4)c3n2)cc1 | 27 | . | . | . | . | .
CCNC(=O)c1ccc(NC(=O)CC2SC(N3CCCC3)=NC2=O)cc1 (configuration not stated) | . | . | . | . | . | 28
Cc1ccc2nc(NC(=O)COC(=O)CSc3nc(C)cc(C)n3)sc2c1 | . | . | . | . | . | .
Cc1cc(C#N)c(C)n1-c1cc(S(=O)(=O)N2CCOCC2)ccc1N1CCCC1 | . | . | . | . | . | .
CCCCOc1ccc(/C=N/NC(=S)Nc2cc(C)ccc2C)cc1 | . | . | . | . | 28 | .
Cc1cccc(Nc2nc(N)nc(N)c2N=O)c1 | . | 24 | 29 | . | . | .
Cc1ccc(S(=O)(=O)NC(=O)C2(C)CCN2C(=O)Cc2ccc(C(C)(C)C)cc2)cc1 (configuration not stated) | . | . | . | . | . | .
COc1cc(CN2CCN(C(=O)c3cccc4ccccc34)CC2)cc(OC)c1O | . | . | . | . | . | .
CCCCNc1c(-c2ccc(SC(C)CC)c(OC)c2)nc2ccc(C)cn12 (configuration not stated) | 43.9 | . | . | . | . | .
OC(CNC1CCCc2ccccc21)COc1ccc2ccccc2c1 (configuration not stated) | . | . | . | . | . | .
CCOC(=O)C1=CCN(S(=O)(=O)c2ccc(Br)cc2)C1c1cccc(C)c1 (configuration not stated) | . | . | . | . | . | .
CC(C)c1ccccc1OCCCN1CCCC1 | 41.7 | . | . | . | . | .
CCOc1ccc(CCNC(=O)COC(=O)CSc2ccc(C)cc2)cc1OCC | . | . | . | . | . | .
OC(CNCCc1ccccc1)COc1ccc(OCC(O)CNCCc2ccccc2)cc1 (configuration not stated) | . | . | . | . | . | .
CN(C)/C=N/NC(=O)c1ccc(Cl)cc1 | . | . | . | . | . | .
C=C(C)COc1ccc2oc(C)c(C(=O)OCCOC)c2c1 | . | . | . | . | . | .
COc1ccccc1/C=C/C=N/n1c(-c2ccc(Cl)cc2)n[nH]c1=S | . | . | . | . | 53 | .
CC(C)NC(=O)CN1CCN(Cc2nc(-c3cccs3)no2)CC1 | . | . | . | . | . | .
CC(OC(=O)C1CC(=O)N(Cc2ccco2)C1)C(=O)Nc1cccc(C#N)c1 (configuration not stated) | . | . | . | . | . | .
Cc1cc(C(C)(C)C)ccc1OCCOCCN1CCCC1 | 32.7 | . | . | . | . | .
O=C(Nc1ccc(-c2nc3ccc(NC(=O)c4cccs4)cc3[nH]2)cc1)c1cccs1 | 38 | . | . | . | . | .
O=C(CN1CCCCC1)Nc1ccccc1 | . | . | . | . | . | .
Cc1cc(S(=O)(=O)N2CCN(c3ccccc3F)CC2)ccc1-n1cnnn1 | . | . | 18 | . | . | .
COC(=O)Cn1c(=O)n(CCc2ccccc2)c(=O)c2c3c(sc21)CCCC3 | 76.9 | . | . | . | . | .
O=C(CCn1c(=S)oc2ccccc21)Nc1ccccc1F | . | . | . | . | 26 | .
CCN(c1ccccc1)S(=O)(=O)c1ccc(C(=O)NC2CCN(Cc3ccccc3)CC2)cc1 | 66.2 | . | . | . | . | .
Cc1ccc(C(=O)NC(C)c2ccc(S(N)(=O)=O)cc2)s1 (configuration not stated) | . | . | . | . | . | 29
O=C(NC1(C(F)(F)F)N=C(c2ccccc2)NC1=O)c1ccccc1 (configuration not stated) | . | . | . | . | 27 | .
